{"source": "ChEMBL document CHEMBL2218924", "about": "“A broad activity screen in support of a chemogenomic map for kinase signalling research and drug discovery” (Biochem J, 2013)"}
{"molecular_target": "Serine/threonine-protein kinase Chk2 (Homo sapiens) (UniProt O96017)", "sequence (O96017 whole entry)": "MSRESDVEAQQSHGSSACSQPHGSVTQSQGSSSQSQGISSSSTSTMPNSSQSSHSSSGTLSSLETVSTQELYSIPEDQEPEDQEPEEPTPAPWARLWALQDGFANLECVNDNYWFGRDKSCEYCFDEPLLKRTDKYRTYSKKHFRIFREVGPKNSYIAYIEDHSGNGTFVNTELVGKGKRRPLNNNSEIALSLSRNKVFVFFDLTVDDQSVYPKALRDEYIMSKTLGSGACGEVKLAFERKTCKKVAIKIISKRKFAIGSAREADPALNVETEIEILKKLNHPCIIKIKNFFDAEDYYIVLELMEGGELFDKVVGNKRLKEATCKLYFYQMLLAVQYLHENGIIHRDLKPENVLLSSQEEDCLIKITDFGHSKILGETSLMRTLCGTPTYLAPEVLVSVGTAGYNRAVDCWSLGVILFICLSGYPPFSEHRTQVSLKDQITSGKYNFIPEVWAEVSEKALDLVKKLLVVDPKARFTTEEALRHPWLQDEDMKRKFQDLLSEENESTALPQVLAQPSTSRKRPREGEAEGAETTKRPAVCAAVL", "conditions": "at 1 µM", "units": {"residual activity": "%"}}
{"smiles": "CCCC(=O)Oc1ccc2[nH]c(C(=O)c3cc4ccccc4[nH]3)cc2c1", "residual activity": 93}
{"smiles": "Cn1sc(=O)n(Cc2ccccc2)c1=O", "residual activity": 71}
{"smiles": "Nc1n[nH]c2nc3ccccc3nc12", "residual activity": 82}
{"smiles": "COc1cc2nccc(Oc3ccc(NC(=S)NC(=O)c4ccccc4C)cc3)c2cc1OC", "residual activity": 48}
{"smiles": "NCCNc1ncc(C(N)=O)c(Nc2cccc(C(F)(F)F)c2)n1", "residual activity": 15}
{"smiles": "CC(C)(C)n1nc(Cc2cccc3ccccc23)c2c(N)ncnc21", "residual activity": 96}
{"smiles": "O=S(=O)(NCCNC/C=C/c1ccc(Br)cc1)c1cccc2cnccc12", "residual activity": 81}
{"smiles": "Nc1ncnc2c1cnn2-c1ccccc1", "residual activity": 92}
{"smiles": "O=c1cc(N2CCOCC2)oc2c1ccc1ccccc12", "residual activity": 111}
{"smiles": "O=C(O)/C=C/c1cc(Br)c(Br)c(Br)c1Br", "residual activity": 59}
{"smiles": "O=C1NC(=O)c2c1c1c3ccccc3[nH]c1n1cncc21", "residual activity": 23}
{"smiles": "O=C(Nc1nc2ccccc2n1CCN1CCOCC1)c1cccc([N+](=O)[O-])c1", "residual activity": 79}
{"smiles": "COc1ccc2c(c1)c(C1=C(c3c[nH]c4ccccc34)C(=O)NC1=O)cn2CCCN(C)C", "residual activity": 34}
{"smiles": "O=C(c1ccccc1)c1ccc(N2CCOCC2)cc1O", "residual activity": 86}
{"smiles": "Nc1nc(Nc2ccc(S(N)(=O)=O)cc2)nn1C(=O)c1c(F)cccc1F", "residual activity": 52}
{"smiles": "NC(=O)Nc1sc(-c2ccc(F)cc2)cc1C(N)=O", "residual activity": 34}
{"smiles": "O=C(c1cc2cc(O)ccc2[nH]1)c1cc2cc(O)ccc2[nH]1", "residual activity": 60}
{"smiles": "CCCCc1c(-c2ccc(O)cc2)[nH]c2nccnc12", "residual activity": 31}
{"smiles": "N#C/C(=C1/Nc2ccccc2S1)c1ccnc(NCCc2cccnc2)n1", "residual activity": 80}
{"smiles": "COc1cc2c(cc1OC)-c1n[nH]c(Nc3cccc(F)c3)c1C2", "residual activity": 82}
{"smiles": "Cc1cc(C)c(/C=C2\\C(=O)Nc3ccccc32)[nH]1", "residual activity": 18}
{"smiles": "CN(C)S(=O)(=O)c1ccc2c(c1)/C(=C/c1cc3c([nH]1)CCCC3)C(=O)N2", "residual activity": 35}
{"smiles": "CCN(CC)CCNC(=O)c1c(C)[nH]c(/C=C2\\C(=O)Nc3ccc(Cl)cc32)c1C", "residual activity": 6}
{"smiles": "Nc1ncnc2c1c(-c1ccc(Oc3ccccc3)cc1)cn2C1CCCC1", "residual activity": 79}
{"smiles": "CC(C)c1nn(-c2c(Cl)cccc2Cl)c2nc(Cc3ccc(OCCO)cc3)[nH]c(=O)c12", "residual activity": 91}
{"smiles": "O=c1cc(N2CCNCC2)oc2c(-c3ccccc3)cccc12", "residual activity": 90}
{"smiles": "O=C1C(Cl)=C(N2C(=O)CCC2=O)C(=O)c2ccccc21", "residual activity": 88}
{"smiles": "O=C1Nc2ccc(Cl)cc2/C1=C/c1cc(Cl)c(O)c(Cl)c1", "residual activity": 76}
{"smiles": "O=C1Cc2c([nH]c3ccc([N+](=O)[O-])cc23)-c2ccccc2N1", "residual activity": 3}
{"molecular_target": "Serine/threonine-protein kinase Chk2 (Homo sapiens) (UniProt O96017)", "conditions": "at 10 µM", "units": {"residual activity": "%"}}
{"smiles": "CCCC(=O)Oc1ccc2[nH]c(C(=O)c3cc4ccccc4[nH]3)cc2c1", "residual activity": 97}
{"smiles": "Cn1sc(=O)n(Cc2ccccc2)c1=O", "residual activity": 67}
{"smiles": "Nc1n[nH]c2nc3ccccc3nc12", "residual activity": 61}
{"smiles": "COc1cc2nccc(Oc3ccc(NC(=S)NC(=O)c4ccccc4C)cc3)c2cc1OC", "residual activity": 23}
{"smiles": "NCCNc1ncc(C(N)=O)c(Nc2cccc(C(F)(F)F)c2)n1", "residual activity": 2}
{"smiles": "CC(C)(C)n1nc(Cc2cccc3ccccc23)c2c(N)ncnc21", "residual activity": 48}
{"smiles": "O=S(=O)(NCCNC/C=C/c1ccc(Br)cc1)c1cccc2cnccc12", "residual activity": 27}
{"smiles": "O=c1cc(N2CCOCC2)oc2c1ccc1ccccc12", "residual activity": 93}
{"smiles": "O=C(O)/C=C/c1cc(Br)c(Br)c(Br)c1Br", "residual activity": 33}
{"smiles": "O=C1NC(=O)c2c1c1c3ccccc3[nH]c1n1cncc21", "residual activity": 8}
{"smiles": "O=C(Nc1nc2ccccc2n1CCN1CCOCC1)c1cccc([N+](=O)[O-])c1", "residual activity": 67}
{"smiles": "COc1ccc2c(c1)c(C1=C(c3c[nH]c4ccccc34)C(=O)NC1=O)cn2CCCN(C)C", "residual activity": 9}
{"smiles": "Nc1nc(Nc2ccc(S(N)(=O)=O)cc2)nn1C(=O)c1c(F)cccc1F", "residual activity": 11}
{"smiles": "NC(=O)Nc1sc(-c2ccc(F)cc2)cc1C(N)=O", "residual activity": 4}
{"smiles": "O=C(c1cc2cc(O)ccc2[nH]1)c1cc2cc(O)ccc2[nH]1", "residual activity": 22}
{"smiles": "CCCCc1c(-c2ccc(O)cc2)[nH]c2nccnc12", "residual activity": 10}
{"smiles": "N#C/C(=C1/Nc2ccccc2S1)c1ccnc(NCCc2cccnc2)n1", "residual activity": 48}
{"smiles": "COc1cc2c(cc1OC)-c1n[nH]c(Nc3cccc(F)c3)c1C2", "residual activity": 70}
{"smiles": "Cc1cc(C)c(/C=C2\\C(=O)Nc3ccccc32)[nH]1", "residual activity": 3}
{"smiles": "CCN(CC)CCNC(=O)c1c(C)[nH]c(/C=C2\\C(=O)Nc3ccc(Cl)cc32)c1C", "residual activity": 1}
{"smiles": "Nc1ncnc2c1c(-c1ccc(Oc3ccccc3)cc1)cn2C1CCCC1", "residual activity": 24}
{"smiles": "CC(C)c1nn(-c2c(Cl)cccc2Cl)c2nc(Cc3ccc(OCCO)cc3)[nH]c(=O)c12", "residual activity": 80}
{"smiles": "O=c1cc(N2CCNCC2)oc2c(-c3ccccc3)cccc12", "residual activity": 91}
{"smiles": "O=C1C(Cl)=C(N2C(=O)CCC2=O)C(=O)c2ccccc21", "residual activity": 84}
{"smiles": "O=C1Nc2ccc(Cl)cc2/C1=C/c1cc(Cl)c(O)c(Cl)c1", "residual activity": 25}
{"smiles": "O=C1Cc2c([nH]c3ccc([N+](=O)[O-])cc23)-c2ccccc2N1", "residual activity": 1}
{"molecular_target": "Casein kinase I isoform gamma-1 (Homo sapiens) (UniProt Q9HCP0)", "sequence (Q9HCP0 whole entry, looked up, canonical isoform)": "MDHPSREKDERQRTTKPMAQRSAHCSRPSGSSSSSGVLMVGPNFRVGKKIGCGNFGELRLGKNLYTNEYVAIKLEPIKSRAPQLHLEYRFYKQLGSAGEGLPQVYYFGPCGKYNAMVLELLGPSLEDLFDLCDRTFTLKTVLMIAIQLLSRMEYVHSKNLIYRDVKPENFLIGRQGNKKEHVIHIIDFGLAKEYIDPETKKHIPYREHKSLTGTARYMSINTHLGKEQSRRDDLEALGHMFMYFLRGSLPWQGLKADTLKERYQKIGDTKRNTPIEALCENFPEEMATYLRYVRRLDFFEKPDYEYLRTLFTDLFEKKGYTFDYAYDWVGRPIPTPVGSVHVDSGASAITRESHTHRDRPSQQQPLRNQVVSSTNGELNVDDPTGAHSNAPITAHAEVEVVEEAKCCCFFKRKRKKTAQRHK", "conditions": "at 1 µM", "units": {"residual activity": "%"}}
{"smiles": "CCCC(=O)Oc1ccc2[nH]c(C(=O)c3cc4ccccc4[nH]3)cc2c1", "residual activity": 90}
{"smiles": "Cn1sc(=O)n(Cc2ccccc2)c1=O", "residual activity": 96}
{"smiles": "Nc1n[nH]c2nc3ccccc3nc12", "residual activity": 79}
{"smiles": "COc1cc2nccc(Oc3ccc(NC(=S)NC(=O)c4ccccc4C)cc3)c2cc1OC", "residual activity": 91}
{"smiles": "Nc1ncnc2c1cnn2-c1ccccc1", "residual activity": 98}
{"smiles": "O=c1cc(N2CCOCC2)oc2c1ccc1ccccc12", "residual activity": 100}
{"smiles": "O=C(O)/C=C/c1cc(Br)c(Br)c(Br)c1Br", "residual activity": 103}
{"smiles": "O=C1NC(=O)c2c1c1c3ccccc3[nH]c1n1cncc21", "residual activity": 58}
{"smiles": "O=C(Nc1nc2ccccc2n1CCN1CCOCC1)c1cccc([N+](=O)[O-])c1", "residual activity": 58}
{"smiles": "O=C(c1ccccc1)c1ccc(N2CCOCC2)cc1O", "residual activity": 86}
{"smiles": "NC(=O)Nc1sc(-c2ccc(F)cc2)cc1C(N)=O", "residual activity": 104}
{"smiles": "O=C(c1cc2cc(O)ccc2[nH]1)c1cc2cc(O)ccc2[nH]1", "residual activity": 50}
{"smiles": "CCCCc1c(-c2ccc(O)cc2)[nH]c2nccnc12", "residual activity": 75}
{"smiles": "N#C/C(=C1/Nc2ccccc2S1)c1ccnc(NCCc2cccnc2)n1", "residual activity": 77}
{"smiles": "CCN(CC)CCNC(=O)c1c(C)[nH]c(/C=C2\\C(=O)Nc3ccc(Cl)cc32)c1C", "residual activity": 64}
{"smiles": "Nc1ncnc2c1c(-c1ccc(Oc3ccccc3)cc1)cn2C1CCCC1", "residual activity": 88}
{"smiles": "CC(C)c1nn(-c2c(Cl)cccc2Cl)c2nc(Cc3ccc(OCCO)cc3)[nH]c(=O)c12", "residual activity": 74}
{"smiles": "O=c1cc(N2CCNCC2)oc2c(-c3ccccc3)cccc12", "residual activity": 97}
{"smiles": "O=C1Nc2ccc(Cl)cc2/C1=C/c1cc(Cl)c(O)c(Cl)c1", "residual activity": 89}
